# Among all 69,000 compounds or so, about 8,600 (12%) showed an effect of 50% or more. Many of the other results were omitted from the sample, so strong results are more common in it than they were.
# Tested on: Plasmodium berghei
# Assay: Screen against P. berghei liver stage (PbLuc), transformed with Luciferase, at 10uM
# Assay type: functional, HepG2
# Details: tested at 10 uM
row,SMILES,INHIBITION
1,CC(C)c1cccc(N2CCCC3(CCC(=O)N(C4CC4)C3)C2)n1 (configuration not stated),50.5%
2,COc1c(C2CCCN2C(=O)c2ccc(C(N)=O)s2)c(C)nn1C (configuration not stated),2.93%
3,Cc1cnc(N2CCCC3(CCCN3CC(=O)N(C)C)C2)nc1 (configuration not stated),79.2%
4,CCc1nnc(CN2CCN(CC(O)c3ccccc3)CC2)o1 (configuration not stated),-12.2%
5,O=C(NC1CC1)c1ccnc(-c2cc(NCCO)nc3[nH]ccc23)c1,-20.1%
6,NC(=O)c1cccc(CCNC(=O)N2Cc3ccccc3C2)c1,26.5%
7,NC(=O)c1csc(N2C[C@@H](CN3CCC(O)CC3)[C@@H](CO)C2)n1,19.6%
8,COCCNC(=O)c1cc(S(=O)(=O)N2CCCC2)cs1,10.3%
9,COC(=O)Cn1c(=O)[nH]c2cn(-c3cccc(Cl)c3)c(=O)n21,33.7%
10,CNC(=O)CCc1cc(C)nc(C2CCCCN2)n1 (configuration not stated),26.3%
11,CC(C)(C)n1ncc2c(=O)n(CC(=O)NCCc3ccccc3)cnc21,-25.4%
12,CC1(C)CC(n2cc3nc(N)[nH]cc-3c2=O)CC(C)(C)N1,3.47%
13,CC(C)C(=O)N1CC[C@H]2N(C)CC[C@@]2(C(=O)Nc2ccccc2)CC1,44.8%
14,CCOCC1CN(S(=O)(=O)c2cccc(C)c2)Cc2nccn2C1 (configuration not stated),13.1%
15,CC(O)CN1CCN(C(=O)c2sccc2C2CC2)CC1 (configuration not stated),-1.14%
16,CC(=O)c1cccc(NC(=O)CN2CCCCC2C)c1 (configuration not stated),14%
17,CNC(=O)c1sc2ccccc2c1C1CCN(c2nc(C)cc(C)n2)C1 (configuration not stated),0.696%
18,CC(C)n1c(=O)c2sccc2n(CC(=O)Nc2ccccc2)c1=O,52.4%
19,O=C(NCC1CC1)[C@@H]1CC[C@@H]2[C@@H](CCN2Cc2ccco2)O1,-35%
20,Cc1nc(C)n(CC2CCCN(Cc3cccc4c3OCCO4)C2)n1 (configuration not stated),38.8%
21,COc1ccc(COCC(O)CN2CCC(c3ccn[nH]3)CC2)cc1 (configuration not stated),44.1%
22,COCCNC(=O)[C@H]1C[C@@H]2CCN(CCc3ccccc3)C[C@@H]2O1,22.9%

row,SMILES,INHIBITION
1,Cn1c(=O)[nH]c(=O)n2c(CC(=O)Nc3ccccc3)cnc12,32.5%
2,Cc1csc2c(N3CCNC(C(=O)NCc4cccnc4)C3)ncnc12 (configuration not stated),16.9%
3,COCC1CN(C(=O)c2cccn2C)Cc2nccn2C1 (configuration not stated),42.1%
4,C[C@@H]1CN(C2(C(=O)N3CCSCC3)Cc3ccccc3C2)C[C@H](C)O1,73.9%
5,Cc1nn(C)cc1CN1CCCC(n2c(=O)oc3ccc(Cl)cc32)C1 (configuration not stated),36%
6,CC(C)(C)c1cnc(CN2CCC(NC(=O)C3CCOCC3)CC2)o1,30.8%
7,Cc1sc2nc(C(F)(F)F)nc(N3CCN(S(C)(=O)=O)CC3)c2c1C,55%
8,O=C(O)CCCc1ccc2c(c1)CC(=O)N2,24.2%
9,Cc1cc(NC(=O)C(C)NCCn2cccn2)no1 (configuration not stated),58.9%
10,CN(C)C1CCCN(C(=O)CCc2csc(N)n2)CC1 (configuration not stated),33.9%
11,Cc1ccc(OCCCC(=O)Nc2nonc2C)cc1C,86.1%
12,CCCc1n[nH]c(C2CN(C(=O)c3cccnc3N(C)C)CCO2)n1 (configuration not stated),16.9%
13,CC(=O)N1CCCC1c1nc(N(C)C)ncc1-c1ccccc1 (configuration not stated),1.62%
14,CN(C)[C@H]1CCN(c2nc(C(C)(C)C)nc3c2cnn3C)C1,9.35%
15,Cc1ccc(-c2cc(C)nc(C3CCCN3S(C)(=O)=O)n2)cc1 (configuration not stated),-70.8%
16,CCCS(=O)(=O)N1CCC2(CC1)CCn1c(-c3cnn(C)c3)cnc12,85.4%
17,CN(CCc1ccc2c(c1)CCO2)C1CCS(=O)(=O)CC1,19%
18,Cc1ccc(-c2nnc(CNCCn3cc(C)cn3)o2)cc1,14.4%
19,CN1Cc2ccccc2CC2(CCN(Cc3nccn3C)CC2)C1=O,34.5%
20,Cc1nonc1CC(=O)N1C[C@H]2CC[C@@H](C1)N(Cc1ccccc1)C2=O,0.139%
21,CCN1CCc2cc(C(=O)N(C)C)c(NCC3CC3)nc2CC1,37.2%
22,CN(Cc1ccc(C#N)cc1)c1ncc(C(N)=O)cc1Cl,65.4%

row,SMILES,INHIBITION
1,CCc1cnc(N2C[C@H](OCc3csc(C)n3)[C@H]3COC[C@H]32)nc1,40.8%
2,CCC(C)(C)n1nnnc1C(c1cccs1)N1CCCCC1 (configuration not stated),21.7%
3,CCN(CC)c1ncc2c(O)nc(C3CCNCC3)cc2n1,6.26%
4,c1cnnc(N2CCCC2CNc2cnc3ccccc3n2)c1 (configuration not stated),7.08%
5,CCNC(=O)c1sccc1N(C)S(=O)(=O)c1ccc(Cl)cc1,26.7%
6,Cc1ccccc1N1CC2(CCCCN2CC2CC2)CC1=O (configuration not stated),5.63%
7,COc1cccc(-c2ccc(CNC(=O)c3ccc(=O)n(C)c3)cc2)c1,72.3%
8,CC(C)CCCNC(=O)Nc1ccc(Cl)c(C(N)=O)c1,-57.4%
9,CCC(C)N(Cc1cccnc1)C(=O)c1ncccc1O (configuration not stated),39.9%
10,CNC(=O)c1cc2c(nc1N(C)C)CCN(C)CC2,13.3%
11,O=C(Cc1cccnc1)NCCSc1ccccc1F,-11.6%
12,N#Cc1cccc(N2CC3(CCN(C(=O)c4cccnc4)C3)CC2=O)c1 (configuration not stated),19.9%
13,CCC(CC)C(=O)n1ccn(S(=O)(=O)c2ccc(C)cc2)c1=O,14.3%
14,CN(Cc1ccco1)C(=O)c1ccc(=O)n(C)c1,55.4%
15,CCNC(=O)C1CCN(Cn2nc(-c3ccc(F)cc3)oc2=O)CC1,30.6%
16,Cc1ccc(C(=O)N2CC[C@@H]3[C@H]2CCC(=O)N3CC2CC2)o1,37.9%
17,COC1COC2(CCN(Cc3cccc(C#N)c3)CC2)C1 (configuration not stated),-23.8%
18,Cc1ccc(CN2C[C@@H](c3ccccc3)[C@@]3(CCNC3=O)C2)o1,-2.46%
19,Cc1ncoc1C(=O)N1CC[C@@H](O)[C@@H](O)[C@H](N2CCC(F)(F)CC2)C1,20.4%
20,O=C(Cn1cccn1)Nc1ccc(N2CCOCC2)cc1,68.9%
21,Cn1cnnc1S(=O)(=O)Cc1cc(Cl)c2c(c1)OCO2,68.4%
22,CCc1nc(CN2CCN(C(=O)c3cnccn3)CC2)cs1,9.94%

row,SMILES,INHIBITION
1,Cc1nc(C)n(CC2CCCCN2CCOc2cccc(C#N)c2)n1 (configuration not stated),21.5%
2,Cn1cnc2c1CCN(CC(O)c1ccc3c(c1)OCCO3)C2 (configuration not stated),42.6%
3,CC(=O)c1c(C)nn(S(=O)(=O)c2ccc(C)c(C)c2)c1C,4.97%
4,CC1CN(C(=O)Nc2cccc(CN3CCOC3=O)c2)CCO1 (configuration not stated),-43.9%
5,Cc1nc(-c2ccccc2)sc1CSCCC(N)=O,60.8%
6,Cc1ncsc1-c1nc(CC2CCN(C)CC2)nn1Cc1ccccc1,47.5%
7,CC(C)CCN(CCC(C)C)Cc1nc2c(cnn2C)c(=O)[nH]1,-11.58%
8,O=c1cc(CN2CCCC2)nc2n1CCCN(S(=O)(=O)C1CC1)C2,29.5%
9,O=C1C[C@H]2[C@@H](CCN2C(=O)Cc2ccsc2)N1Cc1cccnc1,62.9%
10,CCNc1ncc(C(=O)N(C)C(C)c2ccc3c(c2)OCCO3)cn1 (configuration not stated),15.8%
11,CN(C)C(=O)C1CCc2nnc(C(C)(C)C)n21 (configuration not stated),-7.25%
12,O=C(c1cc2c(s1)CCOC2)N1CCCCC1Cn1cccn1 (configuration not stated),-5.07%
13,Cc1ncnc2c1CCN(C(=O)c1cccn1C)CC2,-0.388%
14,c1ccc2c(c1)cnn2CCCNC1CCOC2(CCOCC2)C1 (configuration not stated),-9.39%
15,COc1ccc(C(=O)N2CC[C@@H]3[C@H](CC2)N(C)CCS3(=O)=O)cc1,-14.3%
16,Cc1cncc(C(=O)N2Cc3ccccc3C3(CCN(C)CC3)C2)c1,39.2%
17,Cc1cc(N(C)C)nc(N2CCn3c(C)nnc3C2)n1,51.1%
18,COc1ccc(Cl)cc1C(=O)N1CCOC2(CNCCOC2)C1 (configuration not stated),16.8%
19,O=C(O)c1cc(S(=O)(=O)Nc2ccccc2)cc2c1OCCO2,31.8%
20,CC1(NC(=O)Cc2cccs2)CCS(=O)(=O)C1 (configuration not stated),43.1%
21,CCc1nccn1-c1cccc(C2CCCN(C3CCCCC3)C2)n1 (configuration not stated),24.8%
22,CO[C@@H]1CCN(Cc2nccs2)C[C@@H]1Cc1ccccc1,62.5%

row,SMILES,INHIBITION
1,CC(C)n1ccnc1C1CCCN(c2ccncc2F)C1 (configuration not stated),32.1%
2,CCNC(=O)c1ccc(NC(=O)N(C)Cc2cc(C)on2)cc1,-41.4%
3,CCS(=O)(=O)NC[C@]12COC[C@H]1CN(Cc1ccccn1)C2,4.27%
4,CC(C)C(C)N(C)Cc1nnc(-c2ccco2)o1 (configuration not stated),66.9%
5,COc1ccc2nnc(CCC(=O)NCc3cccn3C)n2n1,9.57%
6,O=C(CCCc1ccccn1)N1CCCC1c1noc(C2CC2)n1 (configuration not stated),0.411%
7,O=S(=O)(CCN1CCc2c(ncn2C2CC2)C1)c1ccccc1,-11.4%
8,Cc1ccc(NC(=O)c2cnc(N3CCN(C)CC3)nc2C)cc1C,43.8%
9,Cc1nnc(CN(C)C2CCCN(Cc3noc(C4CC4)n3)C2)o1 (configuration not stated),27.8%
10,CC(C)n1ncc2cc(NC(=O)N3CCC(N4CCCC4)C3)cnc21 (configuration not stated),53.3%
11,CS(=O)(=O)N1CCCC1c1cccc(Nc2nccs2)n1 (configuration not stated),-17.7%
12,CCc1nc(CN2CCCCC2C(N)=O)cs1 (configuration not stated),-2.43%
13,CCC(=O)c1ccc(OCC(=O)NC(C)c2nnn[nH]2)cc1 (configuration not stated),-47.9%
14,CCCN(CCS(C)(=O)=O)C1CCc2ccccc2C1 (configuration not stated),53.5%
15,CN(Cc1n[nH]c2c1CCC2)C(=O)c1cc(-c2cccn2C)n[nH]1,-7.53%
16,COc1ccc(C(=O)Nc2c(C(=O)N(C)C)nn(C)c2C)cc1,61.5%
17,CNC(=O)CN(C)C(=O)c1ccc(-c2nc(C)cs2)cc1,40.7%
18,CCNC(=O)N(C)C1CCN(Cc2ncc(C)c(OC)c2C)CC1,82.6%
19,OCC(CO)Nc1nc(C(F)F)nc2ccccc12,51.9%

# — ChEMBL document CHEMBL4513216, “Probing the Open Global Health Chemical Diversity Library for Multistage-Active Starting Points for Next-Generation Antimalarials” (ACS Infect Dis, 2020)
